# Test results published in PubChem BioAssay AID624156 (Broad Institute, 2012).
# The campaign covered roughly 46,000 compounds. About 900 (2%) were called active. Inconclusive results (about 1%) are left out. Rule as the data show it: active = ROS induction above about 79% (passing the limit was not always enough); inconclusive = no clear call, values can overlap the other calls. The list comes from a sample in which actives are over-represented; it also holds similar structures and randomly drawn compounds.
# Assay: ROS inducers in U2OS cancer cells, primary screen, cell-based, H2DCF-DA fluorescence (AID 624156);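 also: 0% = DMSO vehicle median and 100% = reference compound median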
# Conditions: at 10 µM, hits give high values
row,SMILES,ROS induction (% of piperlongumine)
1,CC(C)NC(=O)N(C)C[C@H]1Oc2ccc(NS(=O)(=O)c3cn(C)cn3)cc2CC(=O)N([C@@H](C)CO)C[C@H]1C,1.5% (inactive)
2,C[C@@H]1CCCCO[C@@H](CN(C)S(=O)(=O)c2cccs2)[C@@H](C)CN([C@H](C)CO)C(=O)c2cc(NC(=O)Nc3ccc(F)cc3)ccc2O1,55.6% (inactive)
3,Cc1sc2ncnc(SCC(=O)Nc3ccccc3)c2c1-c1ccccc1,-2.63% (inactive)
4,FC(F)(F)c1cccc(NC(=S)Nc2cc(-c3cccs3)[nH]n2)c1,-6.71% (inactive)
5,Cc1cccc(N2CCN(C(=O)CC3(CC4=NS(=O)(=O)c5ccccc5N4)CCCC3)CC2)c1C,172% (active)
6,CC(C)C1Cc2c(sc3nc(SCC(=O)Nc4ccccc4)nc(N)c23)CO1 (stereo not given),44% (inactive)
7,N#Cc1c(SCC(=O)Nc2ccccc2)ncc2cc3ccccc3nc12,192% (active)
8,N#CCC(=O)N(Cc1ccccc1)C(=O)Nc1cccc(F)c1,-15.5% (inactive)
9,O=C1O[C@H](c2ccccc2)[C@H](c2ccccc2)N2[C@H]1[C@@H](C(=O)N1CCN(c3ncccn3)CC1)[C@]1(C(=O)Nc3ccccc31)[C@H]2c1ccc(OCCO)cc1,69.8% (inactive)
10,COc1ccc(C)cc1S(=O)(=O)N1CCN(C)CC1,-20.4% (inactive)
11,C[C@H]1CN([C@@H](C)CO)C(=O)Cc2cc(NS(=O)(=O)c3cn(C)cn3)ccc2O[C@H]1CN(C)C(=O)Nc1ccc(F)cc1,29.3% (inactive)
12,COc1ccc(NC(=S)NCC(c2ccccc2)c2c[nH]c3ccccc23)cc1 (stereo not given),4.82% (inactive)
13,C[C@@H]1CN([C@H](C)CO)C(=O)Cc2cc(NC(=O)Cc3ccccc3)ccc2O[C@H]1CN(C)Cc1ccc(Oc2ccccc2)cc1,58.8% (inactive)
14,C[C@@H]1CN([C@@H](C)CO)C(=O)c2cc(NC(=O)C3CC3)ccc2O[C@H]1CN(C)C,-0.632% (inactive)
15,CCOC(=O)c1c(C)n(C)c2ccccc12,-3.38% (inactive)
16,CC1C=CCC2C(=O)N(c3cccc(Cl)c3)C(=O)C12 (stereo not given),-5.69% (inactive)
17,COC(=O)C1=C[C@@H](O)[C@@H](O)[C@H](O[C@@H]2O[C@H](CO)[C@@H](O)[C@H](O)[C@H]2OC(=O)/C=C/c2ccccc2)C1,-5.34% (inactive)
18,C=CCn1c2ccccc2c2nnc(SCCCC(=O)c3ccc(F)cc3)nc21,81.9% (active)
19,C[C@H](CO)N1C[C@H](C)[C@H](CN(C)C(=O)Nc2ccc3c(c2)OCO3)Oc2ncc(Br)cc2C1=O,2.65% (inactive)
20,O=C(CCc1nc(-c2ccccc2Cl)no1)Nc1ccccc1[N+](=O)[O-],-1.7% (inactive)

row,SMILES,ROS induction (% of piperlongumine)
1,Cc1ccc2c(c1)c(-c1ccccc1)c(-c1ccccc1)n2CC(O)CNCc1ccco1 (stereo not given),4.62% (inactive)
2,C[C@@H]1CN([C@H](C)CO)C(=O)c2cc(NC(=O)Nc3ccc(C(F)(F)F)cc3)ccc2O[C@H]1CN(C)C(=O)Nc1ccccc1,23.2% (inactive)
3,CNC(=O)CN1C(=O)c2ccccc2S1(=O)=O,3.08% (inactive)
4,CCCC(O)C#Cc1cnc2c(c1)C(=O)N([C@H](C)CO)C[C@H](C)[C@H](CN(C)Cc1ccc(F)cc1)O2 (stereo not given in full),94.3% (active)
5,CCOC(=O)CCSc1nnc2c3ccccc3n(C)c2n1,39.9% (inactive)
6,C[C@@H]1CN([C@@H](C)CO)C(=O)Cc2cc(NC(=O)Cn3cnnn3)ccc2O[C@@H]1CN(C)S(=O)(=O)c1cn(C)cn1,4.76% (inactive)
7,CC(=NCc1ccc2c(c1)OCO2)C1=C(O)c2ccccc2C1=O,3.64% (inactive)
8,CCOC(=O)c1nnn2c1nc(N1CCN(c3ccccc3)CC1)c1ccccc12,155% (active)
9,COc1ccc(OC)c(NC(=O)CSc2n[nH]c(-c3ccncc3)n2)c1,148% (active)
10,C[C@@H]1CN([C@H](C)CO)C(=O)c2cccc(NS(=O)(=O)c3ccc(Cl)cc3)c2O[C@@H]1CN(C)Cc1ccc(Oc2ccccc2)cc1,16.8% (inactive)
11,C[C@@H]1CN([C@H](C)CO)C(=O)Cc2cc(NS(=O)(=O)c3cccs3)ccc2O[C@@H]1CN(C)Cc1ccc(C(=O)O)cc1,11.6% (inactive)
12,COC(=O)c1c(C)n(CCNc2ccc([N+](=O)[O-])cc2)c2ccc(O)cc12,98.5% (active)
13,CCn1c2ccccc2c2nnc(SCC(=O)O)nc21,-16.9% (inactive)
14,C[C@H]1CN([C@@H](C)CO)C(=O)c2cc(NC(=O)Nc3ccccc3)ccc2O[C@@H]1CN(C)C(=O)Nc1ccccc1,-12.6% (inactive)
15,O=C(CSc1nnc(-c2ccccc2)c(-c2ccccc2)n1)Nc1ccccc1,-5.87% (inactive)
16,CCNC(=S)N1CCN(CCN=CC2=C(O)CC(c3ccccc3)CC2=O)CC1 (stereo not given),-5.61% (inactive)
17,Fc1ccc(NCc2cn(-c3ccccc3)nc2-c2cccs2)c(F)c1,-6.92% (inactive)
18,O=C(CSc1nc2c(sc3ccccc32)c(=O)n1Cc1ccccc1)NCCC1=CCCCC1,-2.88% (inactive)
19,O=C(CSc1n[nH]c(-c2ccncc2)n1)Nc1ccccc1F,-7% (inactive)
20,Cc1c(S(=O)(=O)Nc2ccc(Cl)cc2)sc2ccc(Cl)cc12,-12.9% (inactive)
